Out of some 310,000 compounds screened, about 3,900 (1.3%) were called active. The sample holds actives, similar compounds and a random draw of the others, so the mix is not that of the screen.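 Rule for the calls: active = calcium-response B-score plate-corrected more than 3 library SD below zero, starting fluorescence within 5 deviations, no agonist response on first addition; inactive = the rest.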
What follows are molecules tested against Mas-related G-protein coupled receptor member X1 (Homo sapiens) (UniProt Q96LB2) (assay: antagonists of human MrgX1 receptor, primary screen, HEK293 cells, Fluo-4 calcium flux (AID 588676;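 for B-score: peak minus trough fluorescence over baseline after final BAM8-22 challenge near maximal dose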)). Details: Fluo-4, BAM8-22 antagonism, at 10 µM; stronger effect = lower value.
Mas-related G-protein coupled receptor member X1 (Homo sapiens), sequence (Q96LB2 whole entry, looked up): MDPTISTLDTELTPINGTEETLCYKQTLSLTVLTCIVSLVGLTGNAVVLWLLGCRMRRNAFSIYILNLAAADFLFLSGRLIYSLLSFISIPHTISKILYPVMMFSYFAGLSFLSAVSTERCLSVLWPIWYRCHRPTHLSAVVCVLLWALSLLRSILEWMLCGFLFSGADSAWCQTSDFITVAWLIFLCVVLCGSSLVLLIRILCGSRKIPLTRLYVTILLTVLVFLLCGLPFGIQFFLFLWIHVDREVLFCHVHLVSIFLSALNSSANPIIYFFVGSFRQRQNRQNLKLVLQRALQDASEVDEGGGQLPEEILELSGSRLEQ
For `Cc1ccc(S(=O)(=O)Nc2nc3ccccc3nc2N2CCc3ccccc3C2)cc1`, the B-score was “inactive”. `CCCCN(C)CCC(=O)Nc1ccc(Cl)cc1` was tested, and the B-score was “inactive”. `COc1ccc(NC(C(=O)Nc2cccc(C(C)=O)c2)c2ccccc2)cc1` (stereo not given) was tested, and the B-score was “inactive”. `Cc1cc(NC(=O)COC(=O)c2ccc(F)c(S(=O)(=O)N3CCOCC3)c2)no1` was tested, and the B-score was “inactive”. `O=C1CCCN1C(=O)COc1ccc([N+](=O)[O-])cc1` was tested, and the B-score was “inactive”. `OCC1(Cc2ccccc2C(F)(F)F)CCN(Cc2ccncc2)CC1` was tested, and the B-score was “inactive”. For `Cc1cc(C)nc(N2CCC(C(=O)Nc3ccc4c(c3)OCCO4)CC2)n1`, the B-score was “inactive”. With `CCc1[nH]nc(C(=O)N2CCCC(CO)(Cc3ccc(F)cc3F)C2)c1C` (stereo not given) the B-score was “inactive”. With `COC(=O)c1c(NC(=O)COc2ccc(Cl)cc2Cl)sc2c1CC(C)(C)NC2(C)C` the B-score was “inactive”. For `N/C(=N\OS(=O)(=O)c1cccc([N+](=O)[O-])c1)c1ccncc1`, the B-score was “inactive”. In the case of `Cn1cnnc1SCC(=O)NNC(=O)COc1ccc(Br)cc1`, the B-score is reported as “inactive”. With `COc1ccc(S(=O)(=O)n2nc(C)c(S(=O)(=O)N3CCOCC3)c2C)cc1` the B-score was “inactive”. For `COc1ccccc1OCCC(=O)OCC(=O)NCc1ccccc1`, the B-score was “inactive”. `CCC(=O)N(C)C(c1ccccc1Cl)c1nnnn1-c1c(C)cccc1C` (stereo not given) was tested, and the B-score was “inactive”. `COc1ccc(C)cc1NC(=S)N1CCOCC1` was tested, and the B-score was “inactive”. With `COc1ccc2[nH]c3nc(SCC(=O)NC4CC4)nnc3c2c1` the B-score was “inactive”. For `CCc1ccc2nc3sc(C(=O)Nc4nnc(CC)s4)c(N)c3cc2c1`, the B-score was -7.06 (active). `Cc1ccc(Cc2cnc(N)s2)o1` was tested, and the B-score was -6.78 (active). In the case of `FC(F)(F)c1nc2ccccc2nc1N/N=C/c1ccc(Cl)cc1`, the B-score is reported as “inactive”. In the case of `O=C(Cn1ccc([N+](=O)[O-])n1)NCc1cccs1`, the B-score is reported as “inactive”. In the case of `CCc1ccc2c(c1)C1(NN=C(c3ccccc3)S1)C(=O)N2` (stereo not given), the B-score is reported as “inactive”. With `NS(=O)(=O)c1cc(C(=O)OCC(=O)NNC(=O)c2ccccc2)ccc1Cl` the B-score was “inactive”. `O=C(CSCc1ccc([N+](=O)[O-])cc1)NCCSCc1ccccc1` was tested, and the B-score was “inactive”. With `CC1=NN(c2ccccc2)C(=O)C1C(=O)c1ccc([N+](=O)[O-])cc1` (stereo not given) the B-score was -4.73 (active). In the case of `O=c1cc(CSc2ccccn2)nc(N2CCN(c3ccccc3)CC2)[nH]1`, the B-score is reported as -4.82 (active). With `O=C(Nc1ccc(Cl)cc1)c1cc2nc(C3CC3)cc(C(F)(F)F)n2n1` the B-score was “inactive”. `COC(=O)c1ccc(COC(=O)c2cnc(Cl)c(Cl)c2)cc1` was tested, and the B-score was “inactive”. For `Cc1cc(C)cc(C(=O)OCC(=O)NCCNC(=O)COC(=O)c2cc(C)cc(C)c2)c1`, the B-score was “inactive”. For `COc1cccc(N(CC(=O)Nc2cccc(N(C)S(C)(=O)=O)c2)S(C)(=O)=O)c1`, the B-score was “inactive”. For `COc1cc(OC)cc(C(=O)NCCCn2ccnc2)c1`, the B-score was “inactive”. For `O=C(Nc1ccc(F)c([N+](=O)[O-])c1)C1CC(=O)N(Cc2ccccc2)C1` (stereo not given), the B-score was “inactive”. In the case of `O=C(CSc1nnnn1-c1ccc(O)cc1)N1N=C(c2ccc3ccccc3c2)CC1c1ccccc1` (stereo not given), the B-score is reported as “inactive”. `COc1ccc(-n2nc3c(N4CCC(C(=O)NCc5ccccc5)CC4)nnc(C)c3c2C)cc1` was tested, and the B-score was “inactive”. In the case of `S=C(NCCc1ccccc1)NCC1CCCO1` (stereo not given), the B-score is reported as “inactive”. With `CCOc1ccc(CCNC(=O)Nc2ccccc2)cc1OCC` the B-score was “inactive”. For `O=C(CN1CCN(c2ccccn2)CC1)Nc1ccc(Br)cc1`, the B-score was “inactive”. `CCN(CC)CC(=O)Nc1nn(-c2ccccc2)nc1C(N)=O` was tested, and the B-score was -7.03 (active). With `COc1ccc(NS(=O)(=O)c2ccc(NC(=O)c3ccc(N(C)S(C)(=O)=O)cc3)cc2)cc1` the B-score was “inactive”. For `COCCNC(=O)c1ccccc1NS(=O)(=O)c1ccc(C)c([N+](=O)[O-])c1`, the B-score was -4.52 (active). For `C=CCNC(=O)c1cc(-c2ccccc2O)on1`, the B-score was -5.5 (active). In the case of `CC1(C)CC(=O)CC2(C1)NCC(c1ccccc1Cl)c1c2[nH]c2ccccc12` (stereo not given), the B-score is reported as “inactive”. `COc1ccccc1C(=O)N/C(=C/c1ccco1)C(=O)Nc1ccc(C(=O)O)cc1` was tested, and the B-score was “inactive”. For `O=[N+]([O-])c1cccc(S(=O)(=O)NCc2ccccn2)c1`, the B-score was “inactive”. `COc1ccc(-c2cc(C(F)(F)F)nc(S(C)(=O)=O)n2)cc1OC` was tested, and the B-score was “inactive”. For `Cc1ccc(C(C(=O)NC2CCCCC2)N(C(=O)c2csnn2)C2CC2)o1` (stereo not given), the B-score was -7.09 (active). With `COc1ccc(C)cc1Nc1nc(C)nc2c1oc1ccccc12` the B-score was “inactive”. With `CC(NC(=O)CNC(=O)Cc1cccc2ccccc12)c1ccc(S(N)(=O)=O)cc1` (stereo not given) the B-score was “inactive”. For `O=C(NC1CC1)C1=C[C@H](c2coc3ccccc3c2=O)C[C@H](OCCCCO)O1`, the B-score was “inactive”. With `CCCCN(CC)CCNC(=O)c1[nH]c(C)c(C(C)=O)c1C` the B-score was “inactive”. In the case of `C1=C(N2CCOCC2)/C(=C/c2nc3ccccc3[nH]2)CC1`, the B-score is reported as -5.3 (active). With `CCOc1cc(C(=O)Nc2c(C)ccc3nsnc23)cc(OCC)c1OCC` the B-score was “inactive”. For `C[C@@H](NC(=O)[C@@H]1Cc2ccccc2CN1)C(=O)NC1CCCC1`, the B-score was “inactive”. For `O=C(Nc1nc2ccccc2s1)c1ccc2c(c1)OCO2`, the B-score was “inactive”. In the case of `Cn1c(NC(=O)c2ccco2)c(-c2ccccc2Cl)c(=O)c2ccccc21`, the B-score is reported as “inactive”. For `COc1ccc(-c2ocnc2C(=O)Nc2ccc3c(c2)CCC3)cc1`, the B-score was “inactive”. For `CCNC(=O)c1c(O)c2cccc3c2n(c1=O)CC3`, the B-score was -5.85 (active). In the case of `COc1ccc(C)cc1NC(=O)CN(C)S(=O)(=O)c1ccc2c(c1)n(C)c(=O)c(=O)n2C`, the B-score is reported as “inactive”. In the case of `Nc1cc(OC(=O)c2ccccc2Br)nn1S(=O)(=O)c1ccccc1`, the B-score is reported as “inactive”. For `Cc1cccc(-n2c(Cc3cc(=O)[nH]c(=O)[nH]3)nnc2SC(C)C)c1`, the B-score was -6.63 (active). `Cc1cc(Br)ccc1NC(=O)c1cnc(N2CCN(c3ccccn3)CC2)c2ccccc12` was tested, and the B-score was -5.72 (active). For `CCc1ccc2[nH]c(=O)c(Cc3ccccc3)c(O)c2c1`, the B-score was “inactive”. With `Oc1cc2c(cc1O)CN(C(=S)NCCc1ccc(Cl)cc1)CCC2` the B-score was “inactive”. `Cc1cccc(N2C(=O)c3ccc(C(=O)Nc4cccc(C(=O)O)c4)cc3C2=O)c1` was tested, and the B-score was “inactive”. In the case of `CC1(C)Cc2cccc(OCC(=O)Nc3nccs3)c2O1`, the B-score is reported as “inactive”. With `CCOc1ccc(C(=O)Nc2ccncc2)cc1` the B-score was “inactive”. `CN(C)CCc1c[nH]c2ccc(Cn3cncn3)cc12` was tested, and the B-score was “inactive”. With `O=[N+]([O-])c1ccc2c(c1)C(N1CCOCC1)/C(=C/C1(O)CCCCC1)O2` (stereo not given) the B-score was “inactive”. For `Cc1nnc(SCc2cc(=O)[nH]c(N3CCN(Cc4ccccc4)CC3)n2)s1`, the B-score was “inactive”. With `CCN1C(=O)[C@@H]2[C@@H](c3ccc(-c4ccc(OC)cc4)c(OC)c3)N3CCC[C@@]3(C(=O)OC)[C@@H]2C1=O` the B-score was “inactive”. For `O=C(NCCCN1CCOCC1)c1ccc([N+](=O)[O-])cc1[N+](=O)[O-]`, the B-score was “inactive”.

Source: PubChem BioAssay AID588676 (Johns Hopkins Ion Channel Center, 2011)
